Laboratory results taken from PubChem BioAssay AID1159580 (chemical genetic matrix, 2015).
The campaign covered roughly 5,500 compounds. About 2,000 (36%) were called active. Inconclusive results (about 18%) are left out. Rule as the data show it: active = normalized growth mostly below about 0.91 (no sharp cut-off); inconclusive = no clear call, values can overlap the other calls; inactive = mostly above about 0.92. The list shows a part of the results.

Assay: chemical genetic growth profiling, strain panel (AID 1159580);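 also: tested at 20 µM; growth read once vehicle control cultures reached saturation at 30 °C; 1 = growth at the plate median or of vehicle wells; lower values mean less growth of the strain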
Conditions: growth OD
[1] = S. cerevisiae deletion strains, locus YBR021W, strain FUR4, hits give low values
[2] = S. cerevisiae deletion strains, locus YBR229C, strain ROT2, hits give low values
[3] = S. cerevisiae deletion strains, locus YCL029C, strain bik1, hits give low values
[4] = S. cerevisiae deletion strains, locus YDL035C, strain GPR1, hits give low values
[5] = S. cerevisiae deletion strains, locus YDL074C, strain BRE1, hits give low values
[6] = S. cerevisiae deletion strains, locus YDL101C, strain DUN1, hits give low values
[7] = S. cerevisiae deletion strains, locus YDL185W, strain tfp1, hits give low values
[8] = S. cerevisiae deletion strains, locus YDL192W, strain arf1, hits give low values
[9] = S. cerevisiae deletion strains, locus YDR101C, strain arx1, hits give low values
[10] = S. cerevisiae deletion strains, locus YDR162C, strain NBP2, hits give low values
[11] = S. cerevisiae deletion strains, locus YDR318W, strain mcm21, hits give low values
[12] = S. cerevisiae deletion strains, locus YDR388W, hits give low values
[13] = S. cerevisiae deletion strains, locus YDR502C, strain sam2, hits give low values
[14] = S. cerevisiae deletion strains, locus YER110C, hits give low values
[15] = S. cerevisiae deletion strains, locus YER155C, strain BEM2, hits give low values
[16] = S. cerevisiae deletion strains, locus YER167W, strain BCK2, hits give low values
[17] = S. cerevisiae deletion strains, locus YGL078C, strain dbp3, hits give low values
[18] = S. cerevisiae deletion strains, locus YGL086W, strain mad1, hits give low values
[19] = S. cerevisiae deletion strains, locus YGL248W, strain PDE1, hits give low values
[20] = S. cerevisiae deletion strains, locus YGR135W, strain pre9, hits give low values
[21] = S. cerevisiae deletion strains, locus YGR252W, strain gcn5, hits give low values
[22] = S. cerevisiae deletion strains, locus YHR030C, strain SLT2, hits give low values
[23] = S. cerevisiae deletion strains, locus YHR079C, strain IRE1 (second series), hits give low values
[24] = S. cerevisiae deletion strains, locus YHR094C, strain hxt1, hits give low values
[25] = S. cerevisiae deletion strains, locus YHR129C, strain ARP1, hits give low values
[26] = S. cerevisiae deletion strains, locus YHR200W, strain rpn10, hits give low values
[27] = S. cerevisiae deletion strains, locus YIL066C, strain RNR3, hits give low values
[28] = S. cerevisiae deletion strains, locus YIL073C, strain SPO22, hits give low values
[29] = S. cerevisiae deletion strains, locus YIL125W, strain kgd1, hits give low values
[30] = S. cerevisiae deletion strains, locus YIR030C, strain dcg1, hits give low values
[31] = S. cerevisiae deletion strains, locus YJL095W, strain BCK1, hits give low values
[32] = S. cerevisiae deletion strains, locus YJL134W, strain LCB3, hits give low values
[33] = S. cerevisiae deletion strains, locus YJL168C, strain set2, hits give low values
[34] = S. cerevisiae deletion strains, locus YJL187C, strain SWE1 (second series), hits give low values
[35] = S. cerevisiae deletion strains, locus YKL009W, strain mrt4, hits give low values
[36] = S. cerevisiae deletion strains, locus YKL068W, hits give low values
[37] = S. cerevisiae deletion strains, locus YKL085W, strain MDH1 (second series), hits give low values
[38] = S. cerevisiae deletion strains, locus YKL085W, strain MDH1, hits give low values
[39] = S. cerevisiae deletion strains, locus YKR001C, strain vps1, hits give low values
[40] = S. cerevisiae deletion strains, locus YLR039C, strain RIC1, hits give low values
[41] = S. cerevisiae deletion strains, locus YLR058C, strain SHM2, hits give low values
[42] = S. cerevisiae deletion strains, locus YLR102C, strain apc9, hits give low values
[43] = S. cerevisiae deletion strains, locus YLR268W, strain sec22, hits give low values
[44] = S. cerevisiae deletion strains, locus YLR330W, strain CHS5, hits give low values
[45] = S. cerevisiae deletion strains, locus YLR371W, strain rom2, hits give low values
[46] = S. cerevisiae deletion strains, locus YLR418C, strain cdc73, hits give low values
[47] = S. cerevisiae deletion strains, locus YML016C, strain PPZ1, hits give low values
[48] = S. cerevisiae deletion strains, locus YML032C, strain rad52, hits give low values
[49] = S. cerevisiae deletion strains, locus YML124C, strain tub3, hits give low values
[50] = S. cerevisiae deletion strains, locus YMR078C, strain ctf18, hits give low values
[51] = S. cerevisiae deletion strains, locus YMR223W, strain ubp8, hits give low values
[52] = S. cerevisiae deletion strains, locus YMR307W, strain GAS1, hits give low values
[53] = S. cerevisiae deletion strains, locus YNL067W, strain RPL9B, hits give low values
[54] = S. cerevisiae deletion strains, locus YNL153C, strain GIM3, hits give low values
[55] = S. cerevisiae deletion strains, locus YNL233W, strain BNI4, hits give low values
[56] = S. cerevisiae deletion strains, locus YNL250W, strain rad50, hits give low values
[57] = S. cerevisiae deletion strains, locus YNL271C, strain bni1, hits give low values
[58] = S. cerevisiae deletion strains, locus YNL298W, strain CLA4, hits give low values
[59] = S. cerevisiae deletion strains, locus YNL307C, strain MCK1, hits give low values
[60] = S. cerevisiae deletion strains, locus YNR052C, strain pop2, hits give low values
[61] = S. cerevisiae deletion strains, locus YOL012C, strain htz1
[62] = S. cerevisiae deletion strains, locus YOL147C, strain pex11, hits give low values
[63] = S. cerevisiae deletion strains, locus YOR061W, strain CKA2, hits give low values
[64] = S. cerevisiae deletion strains, locus YOR069W, strain VPS5, hits give low values
[65] = S. cerevisiae deletion strains, locus YOR136W, strain idh2, hits give low values
[66] = S. cerevisiae deletion strains, locus YOR144C, strain elg1, hits give low values
[67] = S. cerevisiae deletion strains, locus YOR184W, strain ser1, hits give low values
[68] = S. cerevisiae deletion strains, locus YOR316C, strain cot1, hits give low values
[69] = S. cerevisiae deletion strains, locus YPL241C, strain CIN2, hits give low values
[70] = S. cerevisiae deletion strains, locus YPR119W, strain clb2, hits give low values
[71] = S. cerevisiae deletion strains, locus YPR141C, strain kar3, hits give low values
[72] = S. cerevisiae deletion strains, locus YPR163C, strain tif3, hits give low values
[73] = S. cerevisiae deletion strains, locus YPR167C, strain met16, hits give low values
[74] = S. cerevisiae deletion strains, strain wtn01, hits give low values

Measured: normalized growth

CC(=O)O[C@H]1CC[C@]2(C)C3=CC(=O)[C@@]4(C)C(C[C@@H]5OC6(OCC(C)CC6Br)[C@@H](C)[C@@H]54)C3CC[C@H]2C1 (some centres undefined)
inactive: S. cerevisiae deletion strains, locus YAL013W, strain DEP1, hits give low values 1.01 | [1] 0.964 | [2] 0.99 | [3] 0.994 | [4] 1.01 | [5] 1.01 | [6] 0.989 | [7] 0.988 | [8] 0.995 | [9] 1.02 | [10] 1.01 | [11] 0.997 | [12] 0.994 | [13] 0.995 | [14] 0.986 | [15] 0.987 | [16] 0.996 | [17] 0.982 | [18] 1.01 | [19] 0.995 | [20] 0.973 | S. cerevisiae deletion strains, locus YGR229C, strain SMI1, hits give low values 1.03 | [21] 0.986 | [22] 0.992 | [23] 0.984 | [24] 0.973 | [25] 0.995 | [26] 0.984 | [27] 1 | [28] 1.01 | [29] 0.994 | [30] 0.996 | [31] 0.994 | [32] 0.993 | [33] 0.994 | [34] 0.981 | S. cerevisiae deletion strains, locus YJR043C, strain POL32, hits give low values 1.02 | S. cerevisiae deletion strains, locus YJR075W, strain HOC1, hits give low values 0.995 | [35] 1.01 | [36] 0.996 | [39] 0.989 | [40] 0.987 | [41] 0.995 | [42] 0.993 | S. cerevisiae deletion strains, locus YLR262C, strain YPT6, hits give low values 1.04 | [43] 0.995 | [44] 0.997 | [45] 0.99 | [46] 0.991 | [47] 0.982 | [48] 0.995 | [49] 0.988 | [50] 0.993 | [51] 0.993 | [52] 0.981 | [53] 0.98 | [54] 0.993 | [55] 1.01 | [56] 0.989 | [57] 0.993 | [58] 0.99 | [59] 0.993 | [60] 0.983 | [61] 0.79 | [62] 0.997 | [63] 0.992 | [64] 0.992 | [65] 0.991 | [66] 0.989 | [67] 1.01 | [68] 0.99 | [69] 0.999 | [70] 0.991 | [71] 0.99 | [72] 0.992 | [73] 0.992 | [74] 1.01
active: [37] 1.13 [resistant] | [38] 1.13 [resistant]

CC(=O)O[C@H]1CC[C@]2(C)C3C(=O)[C@@H](OC(C)=O)[C@@]4(C)C(C[C@@H]5O[C@]6(CCC(C)CO6)[C@@H](C)[C@@H]54)C3CC[C@H]2C1 (some centres undefined)
inactive: [1] 1.01 | [2] 0.997 | [3] 0.996 | [4] 1.03 | [5] 1.06 | [6] 0.986 | S. cerevisiae deletion strains, locus YDL134C, strain PPH21, hits give low values 0.998 | [7] 0.986 | [8] 1 | [9] 1.01 | [10] 1.02 | [11] 0.991 | [12] 0.99 | [13] 0.984 | S. cerevisiae deletion strains, locus YEL061C, strain CIN8, hits give low values 0.999 | [14] 0.983 | [15] 0.984 | [16] 0.993 | [17] 0.963 | [18] 0.986 | [19] 0.985 | [20] 0.978 | [21] 1.04 | [22] 0.992 | [23] 0.99 | [24] 0.987 | [25] 0.991 | [26] 0.982 | [27] 1.01 | [28] 1.01 | [29] 0.987 | [30] 0.988 | [31] 0.996 | [32] 0.993 | [33] 0.994 | [34] 0.988 | [35] 0.994 | [36] 0.997 | [37] 0.987 | [38] 0.987 | S. cerevisiae deletion strains, locus YKL190W, strain CNB1, hits give low values 0.998 | [39] 0.982 | [40] 1.05 | [41] 1 | [42] 0.985 | [43] 1.01 | [44] 0.996 | [45] 0.99 | [46] 0.977 | [47] 0.981 | [48] 1.01 | [49] 0.991 | [50] 0.992 | [51] 0.994 | [52] 1 | [53] 0.981 | [54] 0.988 | [55] 0.988 | [56] 0.968 | [57] 0.976 | [58] 0.991 | [59] 0.986 | S. cerevisiae deletion strains, locus YNL322C, strain KRE1, hits give low values 0.997 | [60] 0.974 | [61] 0.895 | [62] 0.986 | [63] 1 | [64] 0.996 | [65] 0.988 | [66] 0.992 | [67] 1.01 | [68] 0.987 | S. cerevisiae deletion strains, locus YPL055C, strain LGE1, hits give low values 1.02 | [69] 0.996 | [70] 0.98 | [71] 0.983 | [72] 0.991 | [73] 0.976 | [74] 1.01 | S. cerevisiae strains, strain wild type, hits give low values 1.01
